What all share (details): mRNA level, 48 h; actives raise or lower the signal
Read-out in experiment [1]: Tumor necrosis factor receptor superfamily member 6 (Homo sapiens) (UniProt P25445)
In words: LTEA_HepaRG_FAS: Life Technologies and Expression Analysis (LTEA) Assay for Fas cell surface death receptor (FAS) using HepaRG (AID 2283447). In outline: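 FAS transcript level was measured by TaqMan qRT-PCR against three housekeeping genes after 48 h chemical exposure. Cells were HepaRG, 0.5% DMSO vehicle, with a top concentration of 100 uM and half-log dilutions over eight points, in duplicate.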

Read-out in experiment [2]: Fatty acid synthase (Homo sapiens) (UniProt P49327)
Nature of the experiment: LTEA_HepaRG_FASN: Life Technologies and Expression Analysis (LTEA) Assay for Fatty Acid Synthase (FASN) using HepaRG (AID 2283448).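 On AC50: differentiated human HepaRG liver cells in serum-free induction medium.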 In outline: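 Cells were plated, cultured 48 h, switched to serum-free induction medium, then dosed in duplicate (max 100 uM, half-log dilutions, 0.5% DMSO) for 48 h. RNA was then isolated and FASN quantified by qRT-PCR.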

Read-out in experiment [3]: Cyclin D2 (CCND2), CCND2 (gene 894)
In words: LTEA_HepaRG_CCND2: Life Technologies and Expression Analysis (LTEA) Assay for Cyclin D2 (CCND2) using HepaRG (AID 2283449). In outline:
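CCND2 transcript levels, quantified by qRT-PCR and normalised to three housekeeping genes, were fitted bidirectionally against 0.5% DMSO. HepaRG cultures were dosed 48 h in duplicate with an 8-point half-log series up to 100 uM.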

Read-out in experiment [4]: Cyclin Dependent Kinase Inhibitor 1A (CDKN1A), CDKN1A (gene 1026)
In words: LTEA_HepaRG_CDKN1A: Life Technologies and Expression Analysis (LTEA) Assay for Cyclin Dependent Kinase Inhibitor 1A (CDKN1A) using HepaRG (AID 2283450). In outline:
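Read-out is CDKN1A mRNA by TaqMan qRT-PCR, normalized to three housekeeping genes and fitted in both directions against the DMSO baseline. Human HepaRG cells were treated 48 h with test chemicals up to 100 uM in half-log steps, 0.5% DMSO.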

Read-out in experiment [5]: catalase (CAT), CAT (gene 847)
In words: LTEA_HepaRG_CAT: Life Technologies and Expression Analysis (LTEA) Assay for catalase (CAT) using HepaRG (AID 2283452).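 On AC50: TaqMan qRT-PCR signal normalized to ACTB GAPDH and POLR2A housekeeping genes.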 A digest of the protocol:
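Expression of CAT was quantified by TaqMan qRT-PCR with ACTB/GAPDH/POLR2A normalization after 48 h chemical exposure of HepaRG. Eight-point half-log series, top 100 uM, in 0.5% DMSO; gain or loss fitted against vehicle.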

Read-out in experiment [6]: flavin-containing dimethylaniline monooxygenases 3 (FMO3), FMO3 (gene 2328)
In words: LTEA_HepaRG_FMO3: Life Technologies and Expression Analysis (LTEA) Assay for flavin-containing dimethylaniline monooxygenases 3 (FMO3) using HepaRG (AID 2283453).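 On AC50: differentiated human HepaRG liver cells in serum-free induction medium.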 In outline:
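FMO3 transcript quantified by TaqMan qRT-PCR against three housekeeping genes after 48 h chemical exposure of HepaRG cells. Eight-point half-log series, top 100 uM, 0.5% DMSO vehicle; phenobarbital 1mM induction control; up- or down-regulation fitted.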

Read-out in experiment [7]: Cytochrome P450 (CYP1A1), CYP1A1 (gene 1543)
Nature of the experiment: LTEA_HepaRG_CYP1A1: Life Technologies and Expression Analysis (LTEA) Assay for Cytochrome P450 (CYP1A1) using HepaRG (AID 2283454). A digest of the protocol:
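HepaRG, 48 h post-plating switched to serum-free induction medium; 8-pt conc-response (top 100 uM, half-log, 0.5% DMSO), duplicates, 48 h. Lysis in RLT, TaqMan qRT-PCR for CYP1A1; gain or loss vs DMSO.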

Read-out in experiment [8]: CFLAR gene, CFLAR (gene 8837)
In words: LTEA_HepaRG_CFLAR: Life Technologies and Expression Analysis (LTEA) Assay for CFLAR gene using HepaRG (AID 2283455). A digest of the protocol: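 Transcript level by qRT-PCR (normalized to ACTB, GAPDH and POLR2A) after 48 h chemical exposure of HepaRG cells, top concentration 100 uM with half-log steps, 0.5% DMSO vehicle, duplicates; fitted bidirectionally against DMSO baseline.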

Read-out in experiment [9]: Forkhead box O1 (FOXO1), FOXO1 (gene 2308)
In words: LTEA_HepaRG_FOXO1: Life Technologies and Expression Analysis (LTEA) Assay for Forkhead box O1 (FOXO1) using HepaRG (AID 2283456). In outline: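 FOXO1 transcript quantified by qRT-PCR after 48 h chemical exposure (top 100 uM, half-log steps, 0.5% DMSO) of HepaRG cells, housekeeping-normalized (ACTB/GAPDH/POLR2A). Changes fitted in both directions relative to vehicle.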

Read-out in experiment [10]: growth arrest and DNA damage 45 (GADD45A), GADD45A (gene 1647)
In words: LTEA_HepaRG_GADD45A: Life Technologies and Expression Analysis (LTEA) Assay for growth arrest and DNA damage 45 (GADD45A) using HepaRG (AID 2283458). In outline: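 Transcript induction or loss, quantified by TaqMan qRT-PCR against three housekeeping genes, is the read-out. HepaRG cells received chemicals for 48 h across eight half-log concentrations from 100 uM in 0.5% DMSO; gain and loss fitted relative to DMSO.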

Read-out in experiment [11]: Forkhead box O3 (FOXO3), FOXO3 (gene 2309)
Nature of the experiment: LTEA_HepaRG_FOXO3: Life Technologies and Expression Analysis (LTEA) Assay for Forkhead box O3 (FOXO3) using HepaRG (AID 2283459). A digest of the protocol:
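FOXO3 transcript measured by qRT-PCR (normalized to ACTB, GAPDH, POLR2A) after 48 h exposure of HepaRG cells in serum-free induction medium. Duplicates, eight half-log concentrations up to 100 uM, 0.5% DMSO; gain or loss fitted against DMSO.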

Read-out in experiment [12]: ABC Transporter (ABCB1), ABCB1 (gene 5243)
Nature of the experiment: LTEA_HepaRG_ABCB1: Life Technologies and Expression Analysis (LTEA) Assay for ABC Transporter (ABCB1) using HepaRG (AID 2283460). A digest of the protocol: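 ABCB1 transcript level measured by TaqMan qRT-PCR against three housekeeping genes after 48 h chemical exposure of differentiated HepaRG cells. Top concentration 100 uM, half-log steps, eight points, 0.5% DMSO vehicle; bidirectional fit relative to DMSO.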

Read-out in experiment [13]: growth arrest and DNA damage 45 (GADD45B), GADD45B (gene 4616)
In words: LTEA_HepaRG_GADD45B: Life Technologies and Expression Analysis (LTEA) Assay for growth arrest and DNA damage 45 (GADD45B) using HepaRG (AID 2283461). A digest of the protocol: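 HepaRG, ~100,000 cells/well, 48 h plating; serum-free induction medium; cpd 100 uM top, half-log x8, 0.5% DMSO, duplicate, 48 h; lysis in RLT, RNA isolation, qRT-PCR; norm ACTB/GAPDH/POLR2A; bidirectional fit vs DMSO.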

Read-out in experiment [14]: ABC Transporter (ABCC3), ABCC3 (gene 8714)
In words: LTEA_HepaRG_ABCC3: Life Technologies and Expression Analysis (LTEA) Assay for ABC Transporter (ABCC3) using HepaRG (AID 2283462). In outline: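 Human HepaRG, 48 h dosing, 8-pt half-log series from 100 uM, 0.5% DMSO vehicle, duplicates. ABCC3 mRNA by TaqMan qRT-PCR, housekeeping-normalized; bidirectional curve fit vs DMSO.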

Read-out in experiment [15]: ABC Transporter (ABCB11), ABCB11 (gene 8647)
Nature of the experiment: LTEA_HepaRG_ABCB11: Life Technologies and Expression Analysis (LTEA) Assay for ABC Transporter (ABCB11) using HepaRG (AID 2283463). In outline:
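ABCB11 transcript levels quantified by TaqMan qRT-PCR against three housekeeping genes after 48 h chemical exposure of HepaRG cultures. Concentrations up to 100 uM in half-log steps, 0.5% DMSO vehicle; both induction and suppression scored.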

Read-out in experiment [16]: ABC Transporter (ABCC2), ABCC2 (gene 1244)
Nature of the experiment: LTEA_HepaRG_ABCC2: Life Technologies and Expression Analysis (LTEA) Assay for ABC Transporter (ABCC2) using HepaRG (AID 2283464). A digest of the protocol: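 HepaRG, 48 h post-plating; serum-free induction medium; cpd 8-pt, 100 uM top, half-log, 0.5% DMSO, duplicate, 48 h. Readout: ABCC2 mRNA by qRT-PCR, norm. ACTB/GAPDH/POLR2A. Bidirectional fit vs DMSO baseline.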

Read-out in experiment [17]: Broad substrate specificity ATP-binding cassette transporter ABCG2 (Homo sapiens) (UniProt Q9UNQ0)
Nature of the experiment: LTEA_HepaRG_ABCG2: Life Technologies and Expression Analysis (LTEA) Assay for ABC Transporter (ABCG2) using HepaRG (AID 2283465). A digest of the protocol: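 ABCG2 transcript was quantified by TaqMan qRT-PCR against three housekeeping genes in HepaRG cells. Cells were treated in duplicate for 48 h across an 8-point half-log series up to 100 uM, with 0.5% DMSO vehicle. Gain or loss versus DMSO was fit.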

Structures are written as SMILES. Calls of active or inactive are those of the source. How the source made its calls: active means hit-call score of the fitted dose curve at least 0.9, where 1 is the maximum; inactive means score below 0.9.

Chain of Fatty acid synthase (Homo sapiens) (P49327 whole entry, looked up): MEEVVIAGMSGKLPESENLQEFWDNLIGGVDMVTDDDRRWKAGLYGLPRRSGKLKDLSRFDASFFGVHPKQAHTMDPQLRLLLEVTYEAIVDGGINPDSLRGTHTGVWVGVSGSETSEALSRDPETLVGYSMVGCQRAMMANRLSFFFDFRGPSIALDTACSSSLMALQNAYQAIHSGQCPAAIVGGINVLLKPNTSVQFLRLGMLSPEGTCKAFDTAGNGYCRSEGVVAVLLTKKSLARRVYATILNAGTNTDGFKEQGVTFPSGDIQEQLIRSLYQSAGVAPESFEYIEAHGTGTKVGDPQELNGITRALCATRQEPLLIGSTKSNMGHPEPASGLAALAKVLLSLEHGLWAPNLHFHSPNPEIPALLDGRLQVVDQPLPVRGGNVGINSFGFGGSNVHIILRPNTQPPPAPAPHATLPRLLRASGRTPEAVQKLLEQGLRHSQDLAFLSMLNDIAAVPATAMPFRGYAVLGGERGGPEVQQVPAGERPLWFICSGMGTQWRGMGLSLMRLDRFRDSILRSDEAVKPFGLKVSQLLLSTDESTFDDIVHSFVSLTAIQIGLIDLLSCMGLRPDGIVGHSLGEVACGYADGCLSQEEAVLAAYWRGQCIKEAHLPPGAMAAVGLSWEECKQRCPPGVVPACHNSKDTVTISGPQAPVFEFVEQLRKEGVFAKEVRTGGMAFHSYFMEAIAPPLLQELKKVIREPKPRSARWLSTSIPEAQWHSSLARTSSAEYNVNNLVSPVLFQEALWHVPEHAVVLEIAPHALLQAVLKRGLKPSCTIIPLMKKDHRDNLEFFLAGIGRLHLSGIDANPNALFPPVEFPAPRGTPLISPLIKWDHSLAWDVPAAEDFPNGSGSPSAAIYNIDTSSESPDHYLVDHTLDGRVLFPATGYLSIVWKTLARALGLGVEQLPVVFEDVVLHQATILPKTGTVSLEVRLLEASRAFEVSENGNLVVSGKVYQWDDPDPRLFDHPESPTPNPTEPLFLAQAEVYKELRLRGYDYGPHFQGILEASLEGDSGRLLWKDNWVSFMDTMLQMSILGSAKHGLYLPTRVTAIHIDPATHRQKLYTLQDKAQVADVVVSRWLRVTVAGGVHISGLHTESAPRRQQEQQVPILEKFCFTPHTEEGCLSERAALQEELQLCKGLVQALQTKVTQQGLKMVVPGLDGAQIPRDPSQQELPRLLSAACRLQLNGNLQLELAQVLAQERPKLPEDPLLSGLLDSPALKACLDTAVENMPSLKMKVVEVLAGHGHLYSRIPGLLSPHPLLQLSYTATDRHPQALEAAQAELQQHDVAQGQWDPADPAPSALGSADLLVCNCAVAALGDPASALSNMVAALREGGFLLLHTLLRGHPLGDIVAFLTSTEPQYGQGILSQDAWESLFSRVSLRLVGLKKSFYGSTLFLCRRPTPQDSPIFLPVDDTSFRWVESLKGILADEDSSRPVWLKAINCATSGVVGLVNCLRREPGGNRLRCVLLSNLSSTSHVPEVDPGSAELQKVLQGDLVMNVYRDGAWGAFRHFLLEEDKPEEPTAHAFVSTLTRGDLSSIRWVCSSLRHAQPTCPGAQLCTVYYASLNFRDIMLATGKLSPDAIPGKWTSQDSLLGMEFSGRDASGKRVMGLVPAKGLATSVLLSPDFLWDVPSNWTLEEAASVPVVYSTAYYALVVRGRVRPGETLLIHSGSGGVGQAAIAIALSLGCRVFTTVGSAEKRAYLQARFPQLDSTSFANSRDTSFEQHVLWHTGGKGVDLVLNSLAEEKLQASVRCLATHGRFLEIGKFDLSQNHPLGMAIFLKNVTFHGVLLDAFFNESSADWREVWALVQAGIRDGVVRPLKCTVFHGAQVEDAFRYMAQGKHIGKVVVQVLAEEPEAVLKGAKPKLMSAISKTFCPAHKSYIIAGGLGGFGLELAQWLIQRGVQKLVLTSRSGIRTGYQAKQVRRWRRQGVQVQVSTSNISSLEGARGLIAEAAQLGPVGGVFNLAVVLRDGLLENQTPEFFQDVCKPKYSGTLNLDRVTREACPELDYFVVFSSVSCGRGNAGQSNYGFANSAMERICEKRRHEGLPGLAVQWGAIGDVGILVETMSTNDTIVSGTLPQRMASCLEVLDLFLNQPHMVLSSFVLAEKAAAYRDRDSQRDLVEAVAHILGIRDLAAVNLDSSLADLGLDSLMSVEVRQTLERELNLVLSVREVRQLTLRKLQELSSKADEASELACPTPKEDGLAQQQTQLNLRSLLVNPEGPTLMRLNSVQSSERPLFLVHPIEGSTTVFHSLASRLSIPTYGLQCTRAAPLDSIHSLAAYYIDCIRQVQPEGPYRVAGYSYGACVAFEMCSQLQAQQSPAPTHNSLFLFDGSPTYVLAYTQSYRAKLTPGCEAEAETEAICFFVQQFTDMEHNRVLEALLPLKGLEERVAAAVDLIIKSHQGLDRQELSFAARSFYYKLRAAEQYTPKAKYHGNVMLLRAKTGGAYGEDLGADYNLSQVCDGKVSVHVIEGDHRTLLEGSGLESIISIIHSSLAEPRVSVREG
Chain of Broad substrate specificity ATP-binding cassette transporter ABCG2 (Homo sapiens) (Q9UNQ0 whole entry, looked up): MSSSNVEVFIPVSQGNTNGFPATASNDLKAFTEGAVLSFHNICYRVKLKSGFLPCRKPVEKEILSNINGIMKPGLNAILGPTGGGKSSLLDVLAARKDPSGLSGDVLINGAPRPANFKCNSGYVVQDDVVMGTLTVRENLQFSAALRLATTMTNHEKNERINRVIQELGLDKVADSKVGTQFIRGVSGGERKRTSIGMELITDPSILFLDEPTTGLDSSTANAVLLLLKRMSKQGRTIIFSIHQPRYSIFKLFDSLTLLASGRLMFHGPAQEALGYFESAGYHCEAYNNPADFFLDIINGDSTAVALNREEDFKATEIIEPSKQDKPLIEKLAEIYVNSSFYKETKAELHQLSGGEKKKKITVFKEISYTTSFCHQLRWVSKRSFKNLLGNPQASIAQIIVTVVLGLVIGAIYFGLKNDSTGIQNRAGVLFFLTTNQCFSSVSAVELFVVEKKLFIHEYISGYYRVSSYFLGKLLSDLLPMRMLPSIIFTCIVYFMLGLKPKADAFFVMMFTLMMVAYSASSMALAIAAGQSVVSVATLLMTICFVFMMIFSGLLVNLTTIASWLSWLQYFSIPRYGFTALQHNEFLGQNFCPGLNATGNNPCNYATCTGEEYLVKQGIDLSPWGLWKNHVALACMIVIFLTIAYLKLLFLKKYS

On to `CCCCCCCCCCCCCCCC`, for which the outcome in [1], in [2], in [3], in experiment [4], in experiment [5] and in [6] was inactive. For the same compound, the result in experiment [8], in experiment [9], in experiment [10], in [11], in [12] and in experiment [13] was inactive. For the same compound, the result in experiment [14], in experiment [15], in experiment [16] and in experiment [17] was inactive. Further, the AC50 in experiment [7] was 50 µM (active).

Consider `Cc1oc(-c2ccccc2)nc1CCOc1cccc2c1ccn2CCC(=O)O`, for which the AC50 in [1] is 87.9 µM (active); in experiment [2], 11.9 µM (active); in experiment [4], 71.2 µM (active); in [5] it was 88.3 µM (active); in [6], 76.7 µM (active); in experiment [8] it was 10.7 µM (active). Besides, the AC50 in experiment [9] was 85.6 µM (active); in [10], 75.2 µM (active); in experiment [12] it was 81.3 µM (active); in [13], 75.8 µM (active); in experiment [17] it was 40.2 µM (active). The outcome in [3], in experiment [7], in [14] and in experiment [16] was inactive.

On to `CCOC(=O)CCC(=O)OCC`, for which, in experiment [1], the AC50 was 85.1 µM (active). The result in [2], in experiment [3], in [4], in experiment [5], in [6] and in experiment [7] was inactive. For the same compound, the result in experiment [8], in experiment [9], in experiment [10], in experiment [11], in experiment [12] and in experiment [13] was inactive. Also, the compound was classed as inactive in experiment [14] and in [17].

Turning to `Oc1ccc2ccccc2c1N=Nc1ccccc1`, the result in [1], in [3], in experiment [4], in experiment [9], in [10] and in [12] was inactive. For the same compound, the compound was classed as inactive in experiment [14] and in experiment [16]. The AC50 in experiment [2] was 1.16 µM (active); in experiment [5] it was 9.92 µM (active); in experiment [6], 10.4 µM (active); in experiment [7] it was 0.14 µM (active); in [11], 7.86 µM (active); in [13] it was 31 µM (active). For the same compound, the AC50 is 6.98 µM (active) in experiment [15] and 30.3 µM (active) in experiment [17].

A word on the AC50: it is the midpoint of the concentration-response curve, whichever way the signal moves.

Source of the values: PubChem BioAssay (EPA / NIEHS).
